PubChem BioAssay (NCATS)
Records with an inconclusive call do not appear. Active and inactive are the calls of the source. Unless noted, calls follow the shape of the dose curve; as a rule, active = well fitted curve in the direction sought with a large enough effect; inconclusive = small, poorly fitted or top-dose-only effect, or another doubt; inactive = no such curve, though single readings can be large; an effect the other way counts as inactive or inconclusive.

What was measured:
[1] = target: Lysosomal acid glucosylceramidase (Homo sapiens) (UniProt P04062); assay: Glucocerebrosidase-p2 (AID 348; in the data active = potency below about 10 µM; also: potency is read from the fitted curve at half-maximal effect); settings: purified GBA, blue fluorogenic substrate, 40 min
How it was run: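 Compounds titrated from 0.6 nM upwards against 0.2 nM enzyme in pH 5.9 citric acid/KH2PO4, taurocholate, tween-20; blue fluorogenic substrate 80 uM, 40 min room temperature, stopped and read Ex 365/Em 440 for AC50.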

[2] = AP1 Signaling Pathway (AID 357; active = well fitted curve in either direction with a large enough effect, not every such curve was filed as active;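 also: ME-180 reporter cells stimulated with EGF at its EC50 level; % is scaled to controls: 0 for no effect and ±100 for the full control effect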); settings: ME-180 AP-1-bla reporter, EGF-induced, beta-lactamase ratio, 5 h; at 7.69 µM (top of the series) unless noted
How it was run: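 A ratiometric CCF4 readout (405 nm excitation; 460 and 530 nm emission) quantified AP-1-driven beta-lactamase in ME-180 cells after 5 h with compound and EC50 EGF; AC50 values were derived for activators and inhibitors.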

[3] = target: Cytochrome P450 1A2 (Homo sapiens) (UniProt P05177); assay: p450-cyp1a2 (AID 410; calls by dose curve; also: potency is read from the fitted curve at half-maximal effect); settings: recombinant CYP1A2, luciferin-ME demethylation, luminescence; series mostly up to 57 µM
How it was run: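 Luminescent readout of luciferin formed from Luciferin-ME by human CYP1A2; data normalized against complete inhibition by 57 uM furafylline. Enzyme 20nM, substrate 100uM at Km, 100mM KPO4 buffer, 60 min reaction at room temperature.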

[4] = NFAT Signaling Pathway (AID 444; active = well fitted curve in either direction with a large enough effect, not every such curve was filed as active;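 also: carbachol stimulus at about its EC50 of 1 µM final; % is scaled to controls: 0 for no effect and ±100 for the full control effect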); settings: Jurkat NFAT-bla M1, carbachol, beta-lactamase ratio, 5 h; at 7.69 µM (top of the series) unless noted
How it was run: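 Read-out: CCF4 FRET ratio (460 nm/530 nm) after 1 h RT dye loading, used for %activity and AC50 from titration series. Cells: Jurkat NFAT-β-lactamase/M1 line, treated with compound plus 1 uM carbachol for 5 h, 37 °C.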

[5] = Stat Signaling Pathway (AID 446; active = well fitted curve in either direction with a large enough effect, not every such curve was filed as active;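 also: ME-180 cervical cancer cells given 40 pM IL-6 alongside compound; SIE-controlled beta-lactamase reporter measured as 460/530 nm FRET emission ratio; % is scaled to controls: 0 for no effect and ±100 for the full control effect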); settings: ME-180 SIE beta-lactamase reporter, IL-6 stimulated, 5 h; at 7.69 µM (top of the series) unless noted
How it was run: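 Screening format detects activators and inhibitors alike: ME-180 SIE-bla cells stimulated at 40 pM IL-6 for 5 hrs with compound, then dual-emission beta-lactamase read at 405 nm excitation.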

[6] = target: Glucocorticoid receptor (Homo sapiens) (UniProt P04150); assay: GR-GFP Redistribution (AID 450;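 active = compounds whose dose series gives a full or clear partial fitted curve of increased nuclear translocation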; also: potency is read from the fitted curve at half-maximal effect); settings: U2OS GR-GFP nuclear translocation, laser cytometry, 2 h
[7] = target: Glucocorticoid receptor (Homo sapiens) (UniProt P04150); assay: GR-EFC Redistribution (AID 451; calls by dose curve; also: potency is read from the fitted curve at half-maximal effect); settings: CHO-K1 GR-EFC translocation, beta-gal luminescence, 2 h
How it was run: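 Translocation of GR-ED fusion to nuclear EA restores b-gal, read by luminescence after 1 h room-temperature detection. Engineered CHO-K1 biosensor cells, 1,000/well, exposed 2 h at 37 C to titrations up to 46 uM final.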

[8] = target: Mitogen-activated protein kinase 10 (Mus musculus) (UniProt Q61831); assay: JNK3 AlphaScreen Assay (AID 530; active = well fitted curve in either direction with a large enough effect, not every such curve was filed as active;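 also: kinase came from lysate of stimulated human HepG2 cells; signal reports phosphorylation of biotinylated GST-cJun 1-79 at Ser73 with 10 µM ATP; % is scaled to controls: 0 for no effect and ±100 for the full control effect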); settings: JNK3 lysate, c-Jun phosphorylation; series mostly up to 57.1 µM
How it was run: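 Compound titrations were preincubated 15 minutes at room temperature with substrate, antibody and pre-activated JNK3-containing HepG2 lysate. Reactions were started with 10 uM ATP and stopped with EDTA-containing bead buffer for AlphaScreen detection.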

[9] = target: 3',5'-cyclic-AMP phosphodiesterase 4B (Homo sapiens) (UniProt Q07343); assay: qHTS Assay for Inhibitors of PDE-IV (AID 607; active = well fitted activation curve with a large enough effect in the main read-out, with a control signal flat, not every such curve was filed as active; also: % of control where 0% means no effect); settings: HEK293 ACTOne CNG channel cells, membrane potential fluorescence; series mostly up to 22.9 µM
How it was run: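 The readout is membrane depolarisation from a cAMP-sensing CNG channel, detected with a potential dye at ex 535/em 590. Cells were HEK293-derived (endogenous PDE-IV) at 1000 cells/well, titrated up to 22.9 uM final.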

[10] = target: Cytochrome P450 2C9 (Homo sapiens) (UniProt P11712); assay: qHTS Assay for Inhibitors and Substrates of Cytochrome P450 2C9 (AID 883); settings: recombinant CYP2C9, luciferin-H luminescence, 60 min; series mostly up to 57.1 µM; also: nearly all actives have a fitted effect of over 60% in size; also: potency is read from the fitted curve at half-maximal effect
How it was run: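 Turnover of Luciferin-H (100uM, KM) by 10nM human CYP2C9 was measured over 60 min at 37C with NADPH regeneration; inhibitors and some substrates reduce luminescence. Data normalized to sulphaphenazole 57uM.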

[11] = target: Cytochrome P450 3A4 (Homo sapiens) (UniProt P08684); assay: qHTS Assay for Activators of Cytochrome P450 3A4 (AID 885); settings: recombinant CYP3A4, Luciferin-PPXE luminescence, 60 min; series mostly up to 57.1 µM; also: nearly all actives have a fitted effect of over 65% in size
How it was run: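 Steps: enzyme/substrate mix dispensed; compound added, 10 min RT; NADPH regeneration solution added, 60 min RT; luciferin detection buffer stops reaction; 20 min later luminescence measured.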

[12] = target: Cytochrome P450 2C19 (Homo sapiens) (UniProt P33261); assay: qHTS Assay for Inhibitors and Substrates of Cytochrome P450 2C19 (AID 899); settings: recombinant CYP2C19, luciferin-H EGE luminescence; series mostly up to 57.1 µM; also: nearly all actives have a fitted effect of over 60% in size; also: potency is read from the fitted curve at half-maximal effect
How it was run: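 Reactions contain 5nM enzyme, 10uM Luciferin-H EGE (KM) and 50mM KPO4; compound preincubates 10 min at 37C, NADPH regeneration starts turnover for 60 min. Luminescence after detection reagent gives activity.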

[13] = Confirmation and Secondary Assay for Modulators of Hemoglobin Beta Chain Splicing at IVS2 654 locus (AID 910); settings: HeLa EGFP-654 splicing reporter, GFP fluorescence, 48 h; series mostly up to 38.3 µM;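 also: HeLa cells stably carrying EGFP split by mutant beta-globin IVS2-654 intron; % of control where 0% means no effect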
How it was run: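 Readout: per-well total peak green fluorescence (488 nm ex, 500–520 nm em) from objects 5–250 µm, reflecting correct splicing of an EGFP-654 reporter. Compounds were applied for 2 days at 37 °C to overnight-plated HeLa EGFP-654 cells; controls were DMSO and 500 nM IVS2-654 PNA.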

[14] = qHTS Assay for Identification of Small Molecule Agonists for Hypoxia Response Element Signaling Pathway (AID 914; active = well fitted activation curve with a large enough effect in the signal ratio, with a control signal flat, not every such curve was filed as active; the % refers to the signal ratio; also: % of control where 0% means no effect); settings: ME-180 (cervical carcinoma) HRE-bla reporter, beta-lactamase ratio, CoCl2, 17 h; activation: stronger effect = higher value
How it was run: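 HRE-bla ME-180 cells, overnight plating in Opti-MEM with 0.5% dialyzed FBS; cpd titration + EC50 CoCl2, 17 h, 37 degrees Celsius; CCF4 2.5 h RT; 460/530 nm ratio; AC50.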

[15] = Confirmation and Secondary Assay for Modulators of Hemoglobin Beta Chain Splicing at IVS2 705 locus (AID 930); settings: HeLa EGFP-705 splicing reporter, GFP fluorescence, 48 h; series mostly up to 38.3 µM;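 also: HeLa cells stably expressing the EGFP-705 splicing reporter; GFP fluorescence per well restored by corrected splicing of the IVS2-705 intron in EGFP; % of control where 0% means no effect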
How it was run: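 Read-out: total peak GFP fluorescence per well (488 nm excitation, 500-520 nm emission) by laser-scanning cytometry. Cells: HeLa EGFP-705 splicing reporter, 2 days compound exposure in Optimem/2% FCS.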

[16] = qHTS Assay for Lipid Storage Modulators (AID 1519; calls by dose curve); settings: Drosophila S3 cells, BODIPY lipid droplet/cell ratio, laser cytometry, cells loaded with oleic acid; for activity change, negative = inhibition: at 57.5 µM (top of the series)
How it was run: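 Cells seeded at 5,000 per well were treated with compounds over a concentration series and loaded with oleic acid (400 uM, as added). Lipid droplet fluorescence (488 nm excitation, 500-530 nm channel) was read by laser-scanning cytometry and normalized to 20 uM Triacsin C.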

[17] = target: Ubiquitin carboxyl-terminal hydrolase 1 (Homo sapiens) (UniProt O94782); assay: Inhibitors of USP1/UAF1: Pilot qHTS (AID 504865); settings: purified USP1/UAF1, Ub-rhodamine cleavage fluorescence; series mostly up to 54.9 µM;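 also: rhodamine fluorescence freed from ubiquitin-rhodamine substrate followed over time; top concentration of the series differs between compounds; % is scaled to controls: 0 for no effect and ±100 for the full control effect; nearly all actives have a fitted effect of over 35% in size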
How it was run: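 Enzyme-free wells gave the negative control, while test wells held 1nM USP1/UAF1 preincubated with compound for 15 min at room temperature. Ub-Rho at 150nM final started the reaction, and fluorescence at 480/540 nm was recorded kinetically.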

[18] = Primary qHTS for small molecule stabilizers of the endoplasmic reticulum resident proteome: Secreted ER Calcium Modulated Protein (SERCaMP) assay (AID 1508630); settings: SH-SY5Y GLuc-SERCaMP (Gaussia luciferase released on ER calcium loss) secretion, thapsigargin, luminescence; series mostly up to 38.4 µM; also: % is scaled to controls: 0 for no effect and ±100 for the full control effect
How it was run: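 GLuc-SERCaMP-expressing SH-SY5Y cells, pretreated 16 h with compound, are challenged with thapsigargin to empty ER calcium stores; after 4 h, coelenterazine is added directly to the medium and luminescence is imaged.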

[19] = target: Cytochrome P450 3A4 (Homo sapiens) (UniProt P08684); assay: qHTS Assay for Inhibitors and Substrates of Cytochrome P450 3A4 (AID 884); settings: recombinant CYP3A4, Luciferin-PPXE luminescence; series mostly up to 57.1 µM; also: potency is read from the fitted curve at half-maximal effect; nearly all actives have a fitted effect of over 50% in size
How it was run: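 20 nM human CYP3A4 with 25 uM Luciferin-PPXE (at KM) in 200 mM KPO4, preincubated 10 min with compound; NADPH regeneration started a 60 min RT reaction. Luciferin detected by luminescence, normalized to 57 uM ketoconazole as full inhibition.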

[20] = measured here: cell count channel max response
[21] = measured here: lipid channel max response

Sequence of Lysosomal acid glucosylceramidase (Homo sapiens) (P04062 whole entry, looked up): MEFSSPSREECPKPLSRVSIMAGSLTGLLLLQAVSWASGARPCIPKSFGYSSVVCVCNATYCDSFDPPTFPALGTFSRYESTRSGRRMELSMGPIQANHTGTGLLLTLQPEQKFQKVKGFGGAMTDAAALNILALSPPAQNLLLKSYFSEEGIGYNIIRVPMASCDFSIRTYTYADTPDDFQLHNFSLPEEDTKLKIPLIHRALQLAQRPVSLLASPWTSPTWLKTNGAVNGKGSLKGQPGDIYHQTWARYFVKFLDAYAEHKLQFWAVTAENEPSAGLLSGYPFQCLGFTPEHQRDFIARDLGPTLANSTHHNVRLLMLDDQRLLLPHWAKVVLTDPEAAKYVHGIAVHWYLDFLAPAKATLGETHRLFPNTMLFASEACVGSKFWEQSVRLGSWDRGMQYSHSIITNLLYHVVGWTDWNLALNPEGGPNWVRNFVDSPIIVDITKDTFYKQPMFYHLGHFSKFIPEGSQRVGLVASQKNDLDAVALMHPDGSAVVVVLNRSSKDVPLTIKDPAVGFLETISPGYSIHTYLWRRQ
Sequence of 3',5'-cyclic-AMP phosphodiesterase 4B (Homo sapiens) (Q07343 whole entry, looked up): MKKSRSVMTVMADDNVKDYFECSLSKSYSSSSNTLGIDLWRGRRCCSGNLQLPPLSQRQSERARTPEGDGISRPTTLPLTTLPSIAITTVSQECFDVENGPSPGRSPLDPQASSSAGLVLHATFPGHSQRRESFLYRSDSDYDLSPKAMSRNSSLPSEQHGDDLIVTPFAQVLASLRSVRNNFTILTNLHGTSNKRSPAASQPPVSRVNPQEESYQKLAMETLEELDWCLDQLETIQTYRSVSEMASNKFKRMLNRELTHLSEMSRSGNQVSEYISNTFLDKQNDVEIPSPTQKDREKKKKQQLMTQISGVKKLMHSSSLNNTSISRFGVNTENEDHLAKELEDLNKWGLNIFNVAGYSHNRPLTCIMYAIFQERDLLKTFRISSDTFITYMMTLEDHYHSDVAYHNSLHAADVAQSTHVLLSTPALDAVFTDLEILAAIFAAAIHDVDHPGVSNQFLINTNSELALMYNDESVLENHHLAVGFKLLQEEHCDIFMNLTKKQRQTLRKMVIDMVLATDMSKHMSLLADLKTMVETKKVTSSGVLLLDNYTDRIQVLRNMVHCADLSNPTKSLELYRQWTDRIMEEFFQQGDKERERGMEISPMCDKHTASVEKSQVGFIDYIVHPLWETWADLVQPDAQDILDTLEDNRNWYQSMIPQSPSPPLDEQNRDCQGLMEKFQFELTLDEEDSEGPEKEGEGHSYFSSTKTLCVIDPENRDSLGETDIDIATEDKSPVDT
Sequence of Glucocorticoid receptor (Homo sapiens) (P04150 whole entry, looked up, the tested form may be a part): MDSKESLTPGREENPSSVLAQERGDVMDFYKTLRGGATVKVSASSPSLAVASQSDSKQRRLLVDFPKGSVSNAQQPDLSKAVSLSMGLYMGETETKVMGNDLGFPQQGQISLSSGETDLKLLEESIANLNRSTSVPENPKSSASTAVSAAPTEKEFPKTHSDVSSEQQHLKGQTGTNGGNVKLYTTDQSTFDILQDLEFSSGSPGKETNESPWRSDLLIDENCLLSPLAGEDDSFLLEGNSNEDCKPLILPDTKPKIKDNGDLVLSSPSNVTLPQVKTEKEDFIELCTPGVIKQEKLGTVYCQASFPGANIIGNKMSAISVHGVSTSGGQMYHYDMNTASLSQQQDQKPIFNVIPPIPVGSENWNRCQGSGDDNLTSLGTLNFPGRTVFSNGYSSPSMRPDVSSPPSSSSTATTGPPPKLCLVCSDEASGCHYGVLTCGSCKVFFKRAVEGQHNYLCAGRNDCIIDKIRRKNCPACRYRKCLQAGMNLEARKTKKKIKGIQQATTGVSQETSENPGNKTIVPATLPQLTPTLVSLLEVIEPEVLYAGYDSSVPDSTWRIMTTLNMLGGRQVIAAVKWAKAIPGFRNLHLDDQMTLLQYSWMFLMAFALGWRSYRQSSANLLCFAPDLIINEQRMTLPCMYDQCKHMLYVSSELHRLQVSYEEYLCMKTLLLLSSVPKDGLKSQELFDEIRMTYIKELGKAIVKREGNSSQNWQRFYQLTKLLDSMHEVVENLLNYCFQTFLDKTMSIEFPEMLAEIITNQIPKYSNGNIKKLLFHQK
Sequence of Cytochrome P450 1A2 (Homo sapiens) (P05177 whole entry, looked up): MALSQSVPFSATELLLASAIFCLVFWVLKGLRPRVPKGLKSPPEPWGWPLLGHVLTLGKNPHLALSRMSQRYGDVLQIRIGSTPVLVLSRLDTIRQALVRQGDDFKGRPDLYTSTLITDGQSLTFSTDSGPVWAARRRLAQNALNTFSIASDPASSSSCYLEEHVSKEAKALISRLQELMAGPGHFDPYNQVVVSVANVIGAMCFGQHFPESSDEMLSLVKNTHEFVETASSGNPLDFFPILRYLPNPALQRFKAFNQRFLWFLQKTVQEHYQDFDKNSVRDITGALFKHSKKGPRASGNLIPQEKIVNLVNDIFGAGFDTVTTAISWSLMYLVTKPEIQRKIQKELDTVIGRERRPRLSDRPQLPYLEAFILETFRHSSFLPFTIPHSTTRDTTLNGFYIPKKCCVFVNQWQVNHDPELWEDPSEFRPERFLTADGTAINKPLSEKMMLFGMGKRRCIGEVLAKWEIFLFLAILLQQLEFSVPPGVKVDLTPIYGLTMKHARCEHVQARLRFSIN
Sequence of Cytochrome P450 3A4 (Homo sapiens) (P08684 whole entry, looked up): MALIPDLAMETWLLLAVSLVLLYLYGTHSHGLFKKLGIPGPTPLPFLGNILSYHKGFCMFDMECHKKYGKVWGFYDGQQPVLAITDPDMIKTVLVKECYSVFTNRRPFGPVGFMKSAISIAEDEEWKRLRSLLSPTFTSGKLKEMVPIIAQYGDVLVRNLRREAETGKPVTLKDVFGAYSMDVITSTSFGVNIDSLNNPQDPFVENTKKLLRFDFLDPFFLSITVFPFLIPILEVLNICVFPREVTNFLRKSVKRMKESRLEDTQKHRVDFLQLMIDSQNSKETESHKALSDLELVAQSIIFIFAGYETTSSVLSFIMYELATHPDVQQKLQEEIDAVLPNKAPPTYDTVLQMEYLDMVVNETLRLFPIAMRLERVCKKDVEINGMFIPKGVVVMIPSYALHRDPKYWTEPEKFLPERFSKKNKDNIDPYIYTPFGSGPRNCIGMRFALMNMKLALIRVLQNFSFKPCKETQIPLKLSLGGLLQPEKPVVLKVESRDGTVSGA
Sequence of Ubiquitin carboxyl-terminal hydrolase 1 (Homo sapiens) (O94782 whole entry, looked up): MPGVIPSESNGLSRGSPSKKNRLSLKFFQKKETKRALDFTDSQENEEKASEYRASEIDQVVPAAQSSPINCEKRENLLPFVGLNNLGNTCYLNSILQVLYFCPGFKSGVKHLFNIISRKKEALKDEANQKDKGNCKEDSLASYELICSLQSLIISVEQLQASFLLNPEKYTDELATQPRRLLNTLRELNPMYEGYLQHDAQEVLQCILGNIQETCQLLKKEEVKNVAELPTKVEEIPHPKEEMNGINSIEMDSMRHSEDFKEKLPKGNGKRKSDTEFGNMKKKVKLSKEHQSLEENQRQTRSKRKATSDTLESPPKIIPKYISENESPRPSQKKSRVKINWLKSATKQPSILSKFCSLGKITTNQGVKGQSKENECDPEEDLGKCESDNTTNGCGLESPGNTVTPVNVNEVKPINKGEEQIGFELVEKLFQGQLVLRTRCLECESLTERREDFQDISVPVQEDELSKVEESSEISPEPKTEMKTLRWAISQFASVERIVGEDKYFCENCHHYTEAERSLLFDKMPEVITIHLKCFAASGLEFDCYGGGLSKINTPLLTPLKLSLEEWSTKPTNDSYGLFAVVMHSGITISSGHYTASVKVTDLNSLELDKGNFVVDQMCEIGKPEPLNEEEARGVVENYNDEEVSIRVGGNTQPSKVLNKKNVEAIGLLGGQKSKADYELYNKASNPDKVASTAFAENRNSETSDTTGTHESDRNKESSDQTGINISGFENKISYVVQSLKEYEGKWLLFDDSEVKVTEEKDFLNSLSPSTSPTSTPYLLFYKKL
Sequence of Cytochrome P450 2C9 (Homo sapiens) (P11712 whole entry, looked up): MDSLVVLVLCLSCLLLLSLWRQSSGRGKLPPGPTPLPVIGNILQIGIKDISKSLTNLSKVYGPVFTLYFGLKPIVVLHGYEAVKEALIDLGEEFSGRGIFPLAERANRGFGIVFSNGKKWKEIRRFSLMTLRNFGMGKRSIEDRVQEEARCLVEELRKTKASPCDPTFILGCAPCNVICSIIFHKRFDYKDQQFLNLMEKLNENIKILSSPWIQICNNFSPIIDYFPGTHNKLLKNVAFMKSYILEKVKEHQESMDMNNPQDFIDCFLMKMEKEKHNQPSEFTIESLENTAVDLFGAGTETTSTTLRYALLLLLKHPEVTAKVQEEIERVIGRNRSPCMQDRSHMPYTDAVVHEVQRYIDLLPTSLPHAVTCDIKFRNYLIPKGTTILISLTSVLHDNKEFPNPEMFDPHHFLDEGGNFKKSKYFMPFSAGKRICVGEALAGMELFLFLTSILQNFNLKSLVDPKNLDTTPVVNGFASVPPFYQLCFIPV
Sequence of Cytochrome P450 2C19 (Homo sapiens) (P33261 whole entry, looked up): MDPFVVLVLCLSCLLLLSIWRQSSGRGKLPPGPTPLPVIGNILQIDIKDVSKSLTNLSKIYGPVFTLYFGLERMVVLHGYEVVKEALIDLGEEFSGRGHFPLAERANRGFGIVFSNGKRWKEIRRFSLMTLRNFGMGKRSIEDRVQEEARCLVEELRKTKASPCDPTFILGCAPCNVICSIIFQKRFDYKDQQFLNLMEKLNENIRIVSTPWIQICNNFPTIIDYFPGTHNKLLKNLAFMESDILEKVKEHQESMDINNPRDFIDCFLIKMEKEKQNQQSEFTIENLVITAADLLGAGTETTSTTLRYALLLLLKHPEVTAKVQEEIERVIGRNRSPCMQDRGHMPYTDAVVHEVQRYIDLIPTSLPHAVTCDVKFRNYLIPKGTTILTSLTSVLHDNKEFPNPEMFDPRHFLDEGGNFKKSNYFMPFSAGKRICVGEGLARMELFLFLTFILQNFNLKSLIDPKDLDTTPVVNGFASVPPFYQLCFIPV

CNc1ccnc(-c2c(C)noc2C)n1
inactive: Potency [1] > 11.4 µM | activity change, negative = inhibition [2] 2.46% | activity change, negative = inhibition [4] 1.59% | activity, negative = inhibition [5] 12.4% | Potency [6] > 46 µM | Potency [7] > 46 µM | outcome [8] | Potency [9] | activity change, negative = inhibition [10] 41% [at 2.29 µM] | Potency [11] | Potency [12] | outcome [13] | activation [14] 11.5% | outcome [15] | activity change, negative = inhibition [16] 4.8% | Potency [17] | Potency [18]
-8.12%: max response [16, 21]
active: Potency [3] 1.26 µM
-12.7%: max response [16, 20]

COCCNc1ccnc(-c2cccc(NS(C)(=O)=O)c2)n1
14.8%: max response [16, 20]
active: Potency [3] 2 µM
inactive: Potency [1] > 11.4 µM | activity change, negative = inhibition [2] -8.74% | activity change, negative = inhibition [4] 12.6% | activity, negative = inhibition [5] -1.1% | Potency [6] > 46 µM | Potency [7] > 46 µM | outcome [8] | Potency [9] | Potency [11] | outcome [13] | outcome [15] | activity change, negative = inhibition [16] 9.23% | Potency [17] | Potency [18]
25.9%: max response [16, 21]

COc1ccccc1-c1cncnc1NCc1cccnc1
18.5%: max response [16, 21]
11.1%: max response [16, 20]
inactive: Potency [1] > 11.4 µM | activity change, negative = inhibition [2] -10.2% | activity change, negative = inhibition [4] -4.56% | activity, negative = inhibition [5] 4% | Potency [6] > 46 µM | Potency [7] > 46 µM | outcome [8] | Potency [9] | Potency [11] | outcome [13] | outcome [15] | activity change, negative = inhibition [16] 7.04% | Potency [17] | Potency [18]
active: Potency [3] 6.31 µM | Potency [19] 0.501 µM | Potency [12] 3.16 µM

FC(F)(F)c1ccccc1-c1cc(N2CCNCC2)ncn1
24.8%: max response [16, 21]
active: Potency [3] 5.01 µM
13.9%: max response [16, 20]
inactive: Potency [1] > 11.4 µM | activity change, negative = inhibition [2] 10.3% | activity change, negative = inhibition [4] 5.38% | activity, negative = inhibition [5] 3.09% | Potency [6] > 46 µM | Potency [7] > 46 µM | outcome [8] | Potency [9] | outcome [13] | outcome [15] | activity change, negative = inhibition [16] 9.89% | Potency [17] | Potency [18]

Cn1c(=O)c(-c2cccs2)nc2cncnc21
active: Potency [3] 1.26 µM | Potency [19] 7.94 µM
18.7%: max response [16, 20]
inactive: Potency [1] > 11.4 µM | activity change, negative = inhibition [2] 16% | activity change, negative = inhibition [4] 2.85% | activity, negative = inhibition [5] -17.1% | Potency [6] > 9.22 µM | Potency [7] > 46 µM | outcome [8] | Potency [9] | Potency [11] | activity change, negative = inhibition [16] 2.77% | Potency [17] | Potency [18]
19.2%: max response [16, 21]

CS(=O)(=O)Nc1cccc(-c2cncnc2NCc2cccs2)c1
inactive: Potency [1] > 11.4 µM | activity change, negative = inhibition [2] 5.06% | activity change, negative = inhibition [4] 2.17% | activity, negative = inhibition [5] 12.4% | Potency [6] > 46 µM | Potency [7] > 46 µM | outcome [8] | Potency [9] | Potency [11] | outcome [13] | outcome [15] | activity change, negative = inhibition [16] 4.63% | Potency [17] | Potency [18]
active: Potency [3] 15.8 µM | Potency [10] 0.126 µM | Potency [19] 0.398 µM
8.3%: max response [16, 20]
16.7%: max response [16, 21]
